According to PubChem BioAssay AID605 (National Center for Advancing Translational Sciences (NCATS), 2007):
Hit rate of the full screen: of about 71,000 compounds, about 35 (0.05%) were called active. Calls come from the whole dose curve; as a rule, active = well fitted curve in the direction sought with a large enough effect; inconclusive = small, poorly fitted or top-dose-only effect, or effect the other way; inactive = flat fitted curve, though single readings scatter. Not all results are given here.

Target: tRNA threonylcarbamoyladenosine biosynthesis protein TsaE (Escherichia coli (strain K12)) (UniProt P0AF67)
Assay: qHTS Assay for Inhibitors of YjeE
Details: purified YjeE enzyme, qHTS inhibition assay
Experimental: NIH Molecular Libraries Screening Centers Network [MLSCN]
NIH Chemical Genomics Center [NCGC]
Assay Provider: Eric Brown, McMaster University
YjeE is an essential E.coli protein of unknown function that binds adenosine diphosphate (ADP). A complex of YjeE and BODIPY Texas Red-labeled ADP probe (Invitrogen, catalog number A22359) is incubated with library members. Inhibitors of YjeE-ADP binding are detected by a decrease in the fluorescence polarization (FP) of the fluorophore. Purified YjeE was supplied by Chand Mangat and Eric Brown, McMaster University.
NCGC Assay Protocol Summary:
2 uM probe/10 uM YjeE in columns 1, 2, 5-48. Titration of ADP control (from 40 mM, then 1:2) pin-transferred to top half of column 2. Column 1 and bottom half of column 2 are neutral.
Two and a half uL of reagents were dispensed to 1536-well Greiner black plates. Compounds and controls (20 nL) were transferred via Kalypsys PinTool. The plates were incubated for 15 min at room temperature, and then read on ViewLux (Perkin-Elmer) High-throughput CCD imager using BODIPY polarization filter set and 30 seconds exposure time. During dispense, reagent bottle was kept submerged into 4 deg C water bath and all liquid lines were covered with aluminum foil to minimize probe and protein degradation.
Keywords: NIH Roadmap, MLSCN, MLI, MLSMR, qHTS, NCGC, YjeE

outcome, inactive:
CCc1ccc(Nc2ncc3c(n2)CC(c2ccco2)CC3=O)cc1 (stereo not given)
COc1ccc(CN(C(=O)c2cccs2)c2nccs2)cc1OC
Cc1ccc(C(=O)CS(C)(=O)=O)cc1
CC(C)C(=O)N1CCN(CCN=CC2=C(O)CC(c3ccco3)CC2=O)CC1 (stereo not given)
COc1cccc(N2CCN(C(=O)C3CCCN(S(=O)(=O)c4cnc[nH]4)C3)CC2)c1 (stereo not given)
O=C(Nc1c(C(=O)N2CCCCC2)cnn1-c1ccccc1)c1ccco1
COc1ncc2nc(-c3ccc(Cl)cc3)c(=O)n(-c3ccccc3)c2n1
COc1cc2[nH]c(=S)n(Cc3ccc(C)o3)c(=O)c2cc1OC
CCC(C)(C)N=C(NC#N)Nc1cccnc1
C[C@@H](Nc1nc(-c2ccccc2)nc2c1oc1ccccc12)C(=O)O
Cc1ccc(N(CC(O)CN2CCCC2)S(=O)(=O)c2ccccc2)cc1 (stereo not given)
COc1ccc(N2C(=O)CC(N3CCC(C(N)=O)CC3)C2=O)cc1 (stereo not given)
CCCCCCn1c(CN2CCCC(C)C2)nc2c1c(=O)n(C)c(=O)n2C (stereo not given)
O=NO
Cc1ccc(S(=O)(=O)NC(=O)NN2C[C@H]3CCC[C@@H]3C2)cc1
CCCn1c(=O)c(-c2ccccc2)c(O)c2ccccc21
CC(C)CC1(C(=O)NCc2ccccn2)C=CCN1C(=O)c1ccccc1 (stereo not given)
COCCOC(=O)C1=C(C)Nc2nc(C)nn2C1c1ccccc1 (stereo not given)
CCCC(=O)Nc1nnc(CC(=O)OCC)s1
O=C(O)[C@@H](S)[C@H](S)C(=O)O
